Assay outcomes deposited in PubChem BioAssay by The Scripps Research Institute Molecular Screening Center.
Sampled rows, rich in hits. Any-hit rate of the full collection: about 2.9%.
ADAM10 inh: inhibits human ADAM10; O14672; recombinant ADAM10, EDANS/DABCYL FRET peptide cleavage, 3 h; inhibition, % at 7 µM; 370,000 tested, 0.62% active;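 active means inhibition above a per-campaign cutoff equal to the mean of compounds falling between control-based bounds plus 3 SD, cut at about 20% in these data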;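 further: 0% = DMSO wells while the 100% control is not disclosed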
Target sequence (O14672 214-748 limits assumed): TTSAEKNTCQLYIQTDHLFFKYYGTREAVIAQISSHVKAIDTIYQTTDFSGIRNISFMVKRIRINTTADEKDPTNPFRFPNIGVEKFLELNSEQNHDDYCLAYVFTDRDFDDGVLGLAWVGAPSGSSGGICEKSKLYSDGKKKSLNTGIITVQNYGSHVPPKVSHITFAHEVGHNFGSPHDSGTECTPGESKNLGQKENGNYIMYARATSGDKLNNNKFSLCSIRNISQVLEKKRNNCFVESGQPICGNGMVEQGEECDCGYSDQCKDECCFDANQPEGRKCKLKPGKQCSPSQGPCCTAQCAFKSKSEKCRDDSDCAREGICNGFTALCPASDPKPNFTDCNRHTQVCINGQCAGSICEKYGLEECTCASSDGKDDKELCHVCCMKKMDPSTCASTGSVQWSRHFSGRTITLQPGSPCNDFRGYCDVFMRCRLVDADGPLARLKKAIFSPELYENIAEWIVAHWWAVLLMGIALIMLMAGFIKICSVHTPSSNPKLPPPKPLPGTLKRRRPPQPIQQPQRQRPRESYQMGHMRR
PLCb3 inh: PLC-beta3 (human) inhibition, primary screen; Purified PLC-beta3, fluorogenic substrate, fluorescence; AID 720704; Q01970; inhibition, % at 12.2 µM; 370,000 tested, 0.18% active; in the data active means inhibition above about 11%;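 further: 0% = median of compound wells on plate and 100% = full blocker control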
proKLK7 act: proKLK7 (human) activation, primary screen | purified proKLK7, EDANS-DABCYL substrate fluorescence; 100% is mature enzyme control, 0% vehicle | activation, % at 7 µM | AID 652039 | 370,000 tested, 0.9% active;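 active means activation above the mean of all tested compounds plus 3 SD, computed per campaign excluding outliers beyond control limits, cut at about 13% in these data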
PLCg1 inh: PLC-gamma1 (human) inhibition, primary screen; P19174; purified PLC-gamma1, fluorogenic substrate, fluorescence; inhibition, % at 12.2 µM; 370,000 tested, 0.84% active; AID 720700
ADAM17 inh: inhibitors of human ADAM17. P78536. recombinant ADAM17, EDANS/DABCYL FRET peptide cleavage. inhibition, % at 6.95 µM. 370,000 tested, 0.83% active;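 active means inhibition above the mean of compounds lying between control limits plus 3 SD, set per campaign, cut at about 8.5% in these data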;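 further: 0% = DMSO-only wells as the low control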
PLCg1 ctr: PLC-gamma1 inhibition, counter-screen for PLC-beta3 hits. inhibition, % at 12.3 µM. shares compounds with PLCg1 inh. purified PLC-gamma1, fluorogenic substrate, fluorescence. 3,300 tested, 3.1% active. AID 743258
PLCb3 confirm: confirmation of human PLC-beta3 inhibitors | shares compounds with PLCg1 inh | purified PLC-beta3, fluorogenic substrate fluorescence | inhibition, % at 12.3 µM | 3,300 tested, 1% active | AID 743261; in the data active means inhibition above about 11%
Active calls of the source: *; i = inactive; / = no result shown. Unless noted, no stated cut-off is given here; in the data, active means inhibition above about 9.5%; inactive means the rest.

SMILES | ADAM10 inh | PLCb3 inh | proKLK7 act | PLCg1 inh | ADAM17 inh | PLCg1 ctr | PLCb3 confirm
CN(C(=O)c1ccccn1)c1nnc(-c2cnccn2)s1 | -4.3 | -22.5 | 9.4 | -17.1 | -2.8 | / | /
CCOc1ccc(C(=O)Oc2cc(C)[nH]c(=O)c2[N+](=O)[O-])cc1 | -9.9 | 3.4 | -0.9 | 4.5 | -1.6 | / | /
Cc1ccc(/C=N/n2c(-c3ccccc3)n[nH]c2=S)cc1 | 3.0 | -9.7 | -0.2 | 1.2 | -2.4 | / | /
O=C(CCSc1ccccc1)Nc1nccs1 | -6.0 | -1.1 | 0.2 | 0.5 | -5.3 | / | /
O=C(NCCCN1CCCCC1)C1CCC(CNS(=O)(=O)c2cccc3nsnc23)CC1 (stereo unspecified) | 1.1 | -1.4 | -0.3 | 10.3* | 0.0 | -2.6 | -1.8
O=[N+]([O-])c1ccc(Sc2ncccn2)c([N+](=O)[O-])c1 | 3.0 | 2.2 | 0.0 | 11.7* | 1.2 | 10.0* | 8.2
COc1ccc(OCCCC(=O)Nc2cccc(SC)c2)cc1 | 10.6 | -0.3 | 0.1 | 4.3 | 2.0 | / | /
CCCn1c(=O)[nH]c(=O)c2c1nc(-c1ccc(OC(F)F)cc1)n2CCN1CCOCC1 | -11.2 | -5.1 | 0.1 | -5.0 | -7.8 | / | /
Cc1ccc(Cl)cc1-n1c(=O)cc(N2CCN(C(=O)c3ccco3)CC2)[nH]c1=O | 3.8 | 2.3 | 0.5 | -0.8 | 0.3 | / | /
O=C(COC(=O)/C=C/c1cccc(C(F)(F)F)c1)NC(=O)NC1CCCC1 | -2.6 | -7.5 | 0.5 | 3.2 | -6.7 | / | /
O=C(COC(=O)c1cccs1)Nc1cccc(S(=O)(=O)N2CCOCC2)c1 | -2.0 | 1.9 | 0.1 | 0.0 | 0.3 | / | /
CSC[C@H]1CN(c2ccccc2)C(=O)[C@@H]1CC(=O)Nc1ccccc1 | 3.3 | 9.2 | 0.5 | 9.5* | 6.7 | -5.6 | -0.9
O=C(CSc1nc2ccccc2[nH]1)Nc1ccccc1N1CCOCC1 | 11.1 | 4.6 | 0.6 | 10.1* | 2.5 | -4.3 | 1.5
C/C(Cl)=C/Cc1c(C)[nH]c2c(ccc3ccccc32)c1=O | -23.0 | -2.8 | -0.9 | -2.6 | -7.6 | / | /
CC(C)OC(=O)c1ccc2ccc(-c3ccccc3)nc2c1 | -11.9 | -2.3 | -0.4 | -0.5 | -2.7 | / | /
Cc1ccc(/C=C/C(=O)O)cc1S(=O)(=O)Nc1ccccc1C(=O)O | -1.9 | 8.9 | -0.1 | 11.2* | 3.6 | 4.7 | 2.5
CCOC(=O)CCSc1nc(N2CCOCC2)c2c(c1C#N)CC(C)(C)OC2 | -3.6 | -4.3 | 0.0 | 1.6 | -4.1 | / | /
Cc1ccc(S(=O)(=O)N2CCOCC2)cc1C(=O)N1C(=O)c2cccc(N)c2C1=O | -70.2 | -320.6 | -5.1 | -245.3 | -23.1 | / | /
O=c1[nH]c(CN2CCN(c3ccccc3Cl)CC2)nc2ccsc12 | -5.2 | -3.6 | -0.9 | -2.2 | -3.8 | / | /
CC(=O)NC(Cc1ccc(O)cc1)C(=O)NN (stereo unspecified) | 1.1 | -9.4 | 0.3 | -2.7 | -4.1 | / | /
O=[N+]([O-])c1ccccc1CN1CCN(Cc2c[nH]c3ccccc23)CC1 | 1.9 | 0.7 | 0.3 | 1.2 | 0.3 | / | /
Cc1oc2c(c(C)cc3oc(=O)c(CC(=O)N[C@@H](CC(C)C)C(=O)O)c(C)c32)c1C | -290.4 | i | 5.4 | i | -147.0 | / | /
C#CCN(C[C@H]1[C@H](OC(=O)NCc2ccccc2)[C@H](OC(=O)NCc2ccccc2)C[C@@H](C(=O)OC)[C@H]1C(=O)OC)S(=O)(=O)c1ccc(C)cc1 | 6.1 | -0.8 | 0.4 | 4.1 | 1.8 | / | /
Cc1ccc(S(=O)(=O)CCc2nnc(NC(=O)C3CCCO3)s2)cc1 (stereo unspecified) | 10.8 | 8.7 | -0.8 | 9.6* | 4.8 | 0.1 | -0.8
C[C@H]1CN(S(=O)(=O)C(C)(C)C)[C@@H](CCO)/C1=C\CCO | -2.7 | 0.6 | 0.3 | 10.6* | 3.2 | -0.7 | 0.0
SMILES | ADAM10 inh | PLCb3 inh | proKLK7 act | PLCg1 inh | ADAM17 inh | PLCg1 ctr | PLCb3 confirm
CC(C)CC(N)c1csc(NC(=O)c2cc(C(C)(C)C)nn2Cc2ccccc2)n1 (stereo unspecified) | 12.2 | 4.8 | -1.5 | 15.5* | 8.5 | -3.3 | -0.7
CCCNC(=O)c1cc2cc([N+](=O)[O-])ccc2s1 | 1.4 | -2.4 | 0.5 | 1.4 | -1.3 | / | /
CCOc1ccc(C(=O)Oc2cc(C)[nH]c(=O)c2[N+](=O)[O-])cc1OCC | 5.5 | 2.0 | -0.4 | 10.2* | 4.5 | 5.5 | 4.2
Cc1cccc(NC(=O)N2CCCC2C(=O)Nc2ccccc2)c1 (stereo unspecified) | 4.4 | 6.9 | 0.0 | 12.7* | 1.4 | -4.2 | -4.0
Cc1ccc(NC(=O)Cc2ccccc2Cl)cc1S(=O)(=O)N(C)C | 2.7 | 0.9 | -1.0 | 1.7 | 2.1 | / | /
COc1ccc(S(=O)(=O)NCCCN2CCOCC2)cc1F | 5.7 | -0.4 | -0.5 | 9.5* | 4.4 | 8.4 | 0.7
Cn1c(CO)nc2cc(N)ccc21 | -6.3 | -12.2 | 1.1 | -10.8 | -4.2 | / | /
O=C(NCc1ccc2c(c1)OCO2)C1COc2ccccc2O1 (stereo unspecified) | 8.1 | 4.9 | -0.2 | 10.8* | 8.2 | -5.3 | -1.6
CS(=O)(=O)N(CC(=O)Nc1cccc([N+](=O)[O-])c1)c1ccccc1 | 0.9 | 1.7 | -0.3 | -1.2 | 0.1 | / | /
c1ccc(-c2nnc(SCc3nc4ccccc4[nH]3)n2Cc2ccco2)nc1 | -26.5 | -33.9 | 0.2 | -21.7 | -11.9 | / | /
O=C(CSc1nnc(CCCN2C(=O)c3cccc4cccc(c34)C2=O)n1-c1ccccc1)NCCCN1CCOCC1 | -18.1 | 3.5 | 0.1 | 11.2* | -2.9 | -7.7 | -2.2
O=C(CN1CCN(c2ccccc2)CC1)NC(=O)NCc1ccco1 | 5.0 | 0.9 | 0.5 | 10.7* | 2.7 | -6.2 | -3.8
CCOC(=O)c1nn(-c2ccccc2)c(=O)c(C#N)c1C | -22.2 | -116.1 | -2.1 | -90.2 | -10.2 | / | /
CCn1c(SCC(=O)Nc2ccccc2OC)nc2ccccc2c1=O | 15.4 | 4.5 | -0.1 | 11.1* | 1.3 | -8.5 | -5.1
O=C(CSc1nnc(-c2ccc(F)cc2)o1)Nc1ccc(S(=O)(=O)N2CCCC2)cc1 | 8.6 | 5.5 | -0.5 | 5.2 | 6.9 | / | /
O=C(O)c1ccc([N+](=O)[O-])cc1 | 8.7 | -2.8 | 0.0 | 13.1* | 2.2 | -1.2 | 3.4
Cc1ccc(CN2CCN(Cc3cccc4c3OCO4)CC2CCO)cc1 (stereo unspecified) | 9.8 | 15.0* | -0.7 | 4.7 | 5.3 | -4.8 | -12.1
C#CCN(C)CC/C=C1\c2ccccc2CSc2ccccc21 | 18.3 | 10.4 | -0.3 | 10.0* | 6.5 | -1.3 | -0.1
CCCNC(=O)C(Cc1ccc(OC)cc1)NC(=O)c1ccc(Cl)cc1 (stereo unspecified) | 6.2 | 8.1 | -0.1 | 13.1* | 5.2 | -5.9 | 0.3
C=CCC[C@@H](Cc1ccc(F)cc1)C(=O)OC[C@@H](Cc1c[nH]c2ccccc12)NC(=O)[C@H](CC=C)CC(=O)NCCO | 15.5 | 10.7* | 0.2 | 5.1 | 6.2 | -9.4 | -3.3
Cc1ccccc1NC(=O)Cc1nc(COC(=O)c2cc([N+](=O)[O-])ccc2NCCO)cs1 | 12.1 | 6.3 | 0.0 | 10.1* | 5.3 | -4.8 | -4.6
